Screening data: PubChem, National Center for Advancing Translational Sciences (NCATS)
Sampled rows, rich in hits. Any-hit rate of the full collection: about 1.5%.
Tb PFK inh-1: blocks T. brucei phosphofructokinase | O15648 | T. brucei PFK, ADP-Glo luminescence | Potency, µM (highest dose often 57.5 µM), inactives show at the top dose activity, negative = inhibition, actives largely listed as inhibitors | 330,000 tested, 0.17% active;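 also: potency is read from the fitted curve at half-maximal effect; 0% = uninhibited 1x PFK enzyme wells and -100% = no-enzyme wells; nearly all actives have a fitted effect of over 60% in size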
Target sequence (O15648 whole entry, looked up): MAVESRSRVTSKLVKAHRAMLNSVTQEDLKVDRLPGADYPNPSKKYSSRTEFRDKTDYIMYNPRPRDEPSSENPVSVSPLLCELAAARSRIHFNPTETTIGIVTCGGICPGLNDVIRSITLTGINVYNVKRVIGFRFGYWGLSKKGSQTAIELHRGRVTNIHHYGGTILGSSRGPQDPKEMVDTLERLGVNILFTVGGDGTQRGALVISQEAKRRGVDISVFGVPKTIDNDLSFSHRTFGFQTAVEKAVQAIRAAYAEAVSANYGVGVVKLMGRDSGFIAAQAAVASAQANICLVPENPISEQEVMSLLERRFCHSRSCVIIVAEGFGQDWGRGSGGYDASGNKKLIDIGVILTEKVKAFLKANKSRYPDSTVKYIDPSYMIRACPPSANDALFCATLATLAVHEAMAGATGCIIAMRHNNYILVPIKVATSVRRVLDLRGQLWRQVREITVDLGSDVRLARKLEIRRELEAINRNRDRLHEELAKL
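In TEA buffer at pH 8.0 with 5 mM MgCl2, enzyme (1.25 nM) converted F6P (0.5 mM) and ATP (0.1 mM) for 45 min at room temperature. ADP product was read by luciferase luminescence.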
PI5P4K alpha inh: inhibitors of human PI5P4K alpha; PI5P4Kalpha enzyme, ADP-Glo luminescence, 60 min; stronger effect = lower value; AID 652105; max response, %; 330,000 tested, 1.2% active; P48426; active = max response of -50% or lower; inconclusive = between -30% and -50%; inactive = -30% or higher; also: value at the top dose of about 77 µM; % is scaled to controls: 0 for no effect and ±100 for the full control effect
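Luminescence from ADP-Glo served as readout of PI5P4Kalpha activity in a qHTS format. Reaction: enzyme, substrate, compound, ATP at 5 microM final, 60 min at RT.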
TDP1 block: blocks human tyrosyl-DNA phosphodiesterase 1; Q9NUW8; recombinant TDP1, AlphaScreen DNA substrate cleavage; AID 485290; Potency, µM (top dose mostly 130 µM), without a hit: at the highest dose activity change, negative = inhibition, actives largely listed as inhibitors; 350,000 tested, 0.28% active; also: potency is read from the fitted curve at half-maximal effect; % is scaled to controls: 0 for no effect and ±100 for the full control effect; nearly all actives have a fitted effect of over 40% in size
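E. coli-derived human Tdp1, 1 nM final. Cpd preinc 15 min RT; substrate 15 nM final, 5 min RT; AS bead mix 10 ug/ml final, 10 min RT. Signal loss = tyrosine-FITC cleavage. No-enzyme wells = max signal.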
FEN1 inhibitor: human FEN1 inhibition. P39748. Recombinant FEN1 flap cleavage, fluorescence, 15 min. Potency, µM (doses to about 114 µM), without a hit: top-dose activity change, negative = inhibition, most hits filed as inhibitors. 390,000 tested, 0.35% active; also: potency is read from the fitted curve at half-maximal effect; % is scaled to controls: 0 for no effect and ±100 for the full control effect; nearly all actives have a fitted effect of over 65% in size
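Enzyme 10 nM, 15 min RT preincubation with compound; start with substrate 50 nM final; reads at 0 and 15 min; qHTS titration, four-parameter Hill fit.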
WRN inhibitor: blocks human WRN helicase. Potency, µM (series often up to 114 µM), for the others: top-dose activity change, negative = inhibition, hits mostly inhibitors. Q14191. AID 651768. 360,000 tested, 0.46% active. WRN helicase unwinding, fluorescent forked duplex, kinetic; also: potency is read from the fitted curve at half-maximal effect; % is scaled to controls: 0 for no effect and ±100 for the full control effect; nearly all actives have a fitted effect of over 55% in size
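Kinetic fluorescence helicase assay: unwinding of a quenched forked DNA duplex (100 nM final) with 2 mM ATP final raises red fluorescence (525/598 nm). Compounds sat 15 min at room temperature with 20 nM WRN beforehand.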
Tb PGK inh: blocks T. brucei phosphoglycerate kinase; PGK/GAPDH coupled, Kinase-Glo luminescence, 60 min; 380,000 tested, 0.043% active; Potency, µM (top dose mostly 57.5 µM), for the others: at the top dose activity change, negative = inhibition, most hits filed as inhibitors; P07378; also: potency is read from the fitted curve at half-maximal effect; % is scaled to controls: 0 for no effect and ±100 for the full control effect; nearly all actives have a fitted effect of over 60% in size
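Luminescent ATP detection (Kinase-Glo Plus) follows a 60-minute room-temperature incubation, with wells lacking PGK as controls. Buffer: 100 mM TEA (pH 7.6), 5 mM MgCl2, 0.01% Tween-20. Coupling enzyme GAPDH (100 nM final) supplies unstable 1,3-BPG in-well.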
TbPFK ATP: inhibits T. brucei PFK measured by ATP depletion. 1,100 tested, 47% active. Potency, µM (top dose mostly 57.5 µM), inactives show at the top dose inhibition. Tb PFK enzyme, ATP depletion, Kinase-Glo Plus luminescence. shares compounds with Tb PFK inh-1. AID 504636; calls by dose curve; also: potency is read from the fitted curve at half-maximal effect; nearly all actives have a fitted effect of over 60% in size
Tb PFK inh-2: validation of T. brucei phosphofructokinase inhibitors | purified T. brucei PFK, ADP-Glo luminescence, 45 min | shares compounds with Tb PFK inh-1 | Potency, µM (highest dose often 57.5 µM), inactives show at the highest dose activity change, negative = inhibition, actives largely listed as inhibitors | 1,100 tested, 41% active;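 also: potency is read from the fitted curve at half-maximal effect; plate controls were full PFK enzyme control for no effect and no enzyme control for full effect; nearly all actives have a fitted effect of over 60% in size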
* hit, by the source's call; i = inactive; ? = inconclusive; · = no result given; [ ] = remark or other dose. Unless noted, calls follow the shape of the dose curve; as a rule, active = well fitted curve in the direction sought with a large enough effect; inconclusive = small, poorly fitted or top-dose-only effect, or another doubt; inactive = no such curve, though single readings can be large; an effect the other way counts as inactive or inconclusive.

SMILES	Tb PFK inh-1	PI5P4K alpha inh	TDP1 block	FEN1 inhibitor	WRN inhibitor	Tb PGK inh	TbPFK ATP	Tb PFK inh-2
CC/C=C\C/C=C\C/C=C\C/C=C\C/C=C\CCCC(=O)NC(C)C(=O)O (centres undefined)	·	·	4%	·	·	·	·	·
COc1ccccc1C(=O)NCC(=O)OCC(=O)Nc1ccc2[nH]c(=O)[nH]c2c1	27µM*	-9	0%	-4%	-30%	1%	?	?
O=C(c1cc([N+](=O)[O-])ccc1N1CCNCC1)N1CCOCC1	?	4	-1%	10%	3%	-2%	·	·
ClCCN(CCCl)c1ccc(C=Nc2ccc(/C=C/c3ccncc3)cc2)cc1	·	·	·	-7%	·	·	·	·
O=C(Cn1cc(C(=O)c2ccccc2)c2ccccc21)NCc1ccco1	-17%	-1	10%	2%	0%	-1%	·	·
O=C(NNC(=O)c1ccc2nonc2c1)Nc1ccc(Cl)cc1	15µM*	3	·	0%	-3%	0%	?	?
O=C(CSc1ccsc1[N+](=O)[O-])Nc1cc(F)ccc1F	?	-94*	-8%	?	?	?	6.7µM*	?
CCN(CC)c1ccc2nc3ccccc3[n+](CC)c2c1	15µM*	?	12%	?	?	?	-17%	?
CC1OC(OC2C(O)CC(OC3C(O)CC(OC4CCC5(C)C(CCC6C5CCC5(C)C(C7=CC(=O)OC7)CCC65O)C4)OC3C)OC2C)CC(O)C1O (centres undefined)	·	·	2%	·	·	·	·	·
CN1CCN(S(=O)(=O)c2ccc(NC(=O)Cc3ccc([N+](=O)[O-])cc3)cc2)CC1	17µM*	3	7%	-4%	-19%	i	6µM*	12µM*
O=c1[nH]c(=S)n(C2CC2)c(O)c1C=NCc1ccc(F)cc1	2%	15	0%	21%	6%	9%	·	·
COc1ccc(N2C(=O)C(Cl)=C(N3CCN(Cc4ccccc4)CC3)C2=O)cc1	-9%	·	8%	-4%	-1%	-6%	·	·
Cc1ncc2n1-c1ccc(Cl)cc1C(c1ccccc1F)=NC2O (centres undefined)	·	·	13%	·	·	·	·	·
CCCCCCC(=O)N/N=C/c1c(O)n(CCCC)c(=S)[nH]c1=O	-2%	-22	8%	-3%	-9%	-1%	·	·
O=C1NC(=O)N(c2ccccc2)C(=O)/C1=C/C=C/c1ccco1	?	?	·	?	?	-5%	·	·
CC(=O)Oc1c2c(c(CC=C(C)C)c3c1C(=O)C1=CC4CC5C(C)(C)OC(C/C=C(\C)C(=O)O)(C4=O)[C@]15O3)OC(C)(CCC=C(C)C)C=C2 (some centres undefined)	·	·	9%	·	·	·	·	·
CCC(=O)Nc1ccccc1	4%	-4	·	-3%	1%	-9%	·	·
O=C(COC(=O)Cc1ccccc1)Nc1cc(S(=O)(=O)N2CCOCC2)ccc1N1CCCC1	4%	-6	7%	-13%	-14%[57.1 µM]	-3%	·	·
Oc1ccc(Cl)cc1Sc1cc(Cl)ccc1O	·	26	10%	-25%	?	7%	·	·
CC(=O)OCC1=C[C@H]2[C@@H]3C(C)(C)[C@]3(OC(=O)Cc3ccccc3)C[C@@H](C)[C@]2(O)[C@@H]2C=C(C)C(=O)[C@@]2(O)C1	·	·	8%	·	·	·	·	·
O=[N+]([O-])c1ccc(NCc2ccccc2)nc1	?	8	3%	3%	-16%	-8%	?	?
Cc1[nH]c(=S)sc1Cc1ccc(Cl)c(Cl)c1	19µM*	·	12%	·	·	·	27µM*	24µM*
CCOC(=O)c1ccccc1NC(=O)c1c(O)[nH]c(=S)[nH]c1=O	·	-23	·	-9%	9%	-2%	·	·
ClC(Br)Br	·	·	-4%	·	·	·	·	·
